The values below come from PubChem BioAssay (NCI).

Each structure is given as a SMILES string. This is part of a sample that, as a whole, favours compounds with a hit. Of some 83,000 tested, about 20% had one in any assay.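 Assay: single dose, 48 h. Readout: percent growth (0 = no net growth; negative = cell death). Active: <10.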 Values without a mark were called inactive. Active and inactive are the calls of the source.

Among the test systems are HCT-15 colon; HT29 colon; SNB-75 CNS; SNB-19 CNS; U251 CNS; PC-3 prostate; SK-MEL-5 melanoma; UACC-62 melanoma; LOX IMVI melanoma; SK-MEL-28 melanoma; SK-MEL-2 melanoma; EKVX NSCLC; SN12C renal; UO-31 renal; TK-10 renal; ACHN renal; CAKI-1 renal; A498 renal; CCRF-CEM leukemia; MOLT-4 leukemia.
Holding throughout (assay): NCI-60 one-dose screen, 48 h (100 = growth as untreated, 0 = no growth, -100 = all killed)
What all share (details): 10 µM unless noted

With `CCOC(=O)C#Cc1c(C(=O)OCC)nnn1[C@@H]1O[C@H](COC)[C@@H](OC)[C@H]1OC`, the growth with HCT-15 colon is -12.2% (active); with HT29 colon, 24.9%; in the test on SNB-75 CNS it was 72.9%; in the test with SNB-19 CNS it was 97.9%; with U251 CNS, 102%; in the test on PC-3 prostate, 92.4%. Also, the growth in the test on SK-MEL-5 melanoma is 98.3%; with UACC-62 melanoma it was 93.8%; with LOX IMVI melanoma, 67%; in the test with SK-MEL-28 melanoma, 96.3%; in the test with SK-MEL-2 melanoma, 92%; in the test with EKVX NSCLC, 107%. In addition, the growth is 82.5% with SN12C renal; 29.2% with UO-31 renal; 11.1% in the test on TK-10 renal; -35.3% (active) in the test with ACHN renal; -91.2% (active) in the test on CAKI-1 renal; 99.1% in the test with A498 renal. The growth in the test with CCRF-CEM leukemia was 27.7%; in the test with MOLT-4 leukemia, 58.6%.

For the compound `CNC(=O)c1cc(Oc2ccc3c(c2)sc2nc(-c4ccc(NC(=O)[C@@H](NC(=O)OC)C(C)C)cc4)cn23)ccn1`, the growth is 73.2% in the test with HCT-15 colon; 72.1% in the test on HT29 colon; 99.5% in the test on SNB-75 CNS; 91.1% in the test on SNB-19 CNS; 81.6% in the test on U251 CNS; 40.2% in the test with PC-3 prostate. The growth in the test with SK-MEL-5 melanoma was 5.33% (active); in the test with UACC-62 melanoma, 42.9%; with LOX IMVI melanoma, 67.2%; with SK-MEL-28 melanoma, 75.7%; in the test on SK-MEL-2 melanoma, 59.6%; in the test on EKVX NSCLC, 66.3%. The growth was 72.2% in the test with SN12C renal; 52.5% in the test with UO-31 renal; 85.4% in the test on TK-10 renal; 83.3% with ACHN renal; 77.1% with CAKI-1 renal; 68.5% in the test with A498 renal. Further, the growth is 23.5% in the test with CCRF-CEM leukemia and 23.8% in the test with MOLT-4 leukemia.

Turning to `O=c1cc(CP(=O)(O)O)c2cc(O)c(-c3ccccc3)cc2o1`, the growth is 101% in the test with HCT-15 colon; 108% in the test with HT29 colon; 83.8% in the test on SNB-75 CNS; 96.8% in the test with SNB-19 CNS; 100% in the test with U251 CNS; 98.6% with PC-3 prostate. For the same compound, the growth in the test with SK-MEL-5 melanoma is 98.1%; in the test with UACC-62 melanoma it was 97.8%; in the test on LOX IMVI melanoma, 99.5%; in the test on SK-MEL-28 melanoma, 104%; in the test on SK-MEL-2 melanoma it was 107%; with EKVX NSCLC, 89%. Besides, the growth was 98.2% in the test with SN12C renal; 88.2% with UO-31 renal; 106% in the test on TK-10 renal; 98.4% in the test on ACHN renal; 93% in the test with CAKI-1 renal; 109% in the test with A498 renal. The values for the growth with CCRF-CEM leukemia and with MOLT-4 leukemia were 93.6% and 99.2%, respectively.

Regarding `CN(C)CCCn1c2c(c3ccncc3c1=O)C(=O)c1ccccc1-2`, the growth in the test on HCT-15 colon was 2.9% (active); with HT29 colon it was 2.14% (active); in the test with SNB-75 CNS, 21%; in the test with SNB-19 CNS it was 1.91% (active); in the test on U251 CNS it was 0.267% (active); in the test on PC-3 prostate it was -18.5% (active). Besides, the growth with SK-MEL-5 melanoma is -94.3% (active); in the test with UACC-62 melanoma, -56.7% (active); in the test on LOX IMVI melanoma, -42.3% (active); with SK-MEL-28 melanoma it was -43.1% (active); with SK-MEL-2 melanoma it was -4.66% (active); in the test with EKVX NSCLC it was 82.7%. The growth was 6.53% (active) with SN12C renal; -37.4% (active) with UO-31 renal; 12.8% in the test with TK-10 renal; -38.4% (active) in the test on ACHN renal; 10.8% in the test on CAKI-1 renal; 58% with A498 renal. Also, the growth in the test on CCRF-CEM leukemia is 1.34% (active); with MOLT-4 leukemia it was -15% (active).

In the case of `CCOC(=O)C/C(=N\Nc1cc(=O)[nH]c2ccc(C)cc12)C(=O)OCC`, the growth in the test on HCT-15 colon was 103%; in the test with HT29 colon, 112%; with SNB-75 CNS, 94.7%; with SNB-19 CNS it was 97.8%; in the test on U251 CNS, 103%; in the test on PC-3 prostate, 91.4%. In addition, the growth with SK-MEL-5 melanoma is 96.8%; in the test with UACC-62 melanoma it was 91.1%; with LOX IMVI melanoma it was 102%; in the test on SK-MEL-28 melanoma, 99.3%; with SK-MEL-2 melanoma, 108%; in the test on EKVX NSCLC, 109%. For the same compound, the growth in the test with SN12C renal was 101%; in the test on UO-31 renal, 86.7%; with TK-10 renal, 101%; in the test on ACHN renal, 99%; in the test on CAKI-1 renal, 94.6%; in the test with A498 renal, 112%. Besides, the figures for the growth in the test on CCRF-CEM leukemia and in the test on MOLT-4 leukemia were -57.2% (active) and 18.3%, respectively.

`C=C1SC(=Nc2ccccc2Cl)N(C(=O)c2sc3ccccc3c2Cl)C1(C)C`: the growth with HCT-15 colon is 81.4%; with HT29 colon, 61.6%; with SNB-75 CNS, 42.6%; in the test with SNB-19 CNS, 42.9%; in the test on U251 CNS, 49.2%; in the test with PC-3 prostate, 30.7%. The growth in the test on SK-MEL-5 melanoma is 66.7%; in the test on UACC-62 melanoma, 60%; in the test with LOX IMVI melanoma, 77.3%; in the test on SK-MEL-28 melanoma, 113%; in the test with SK-MEL-2 melanoma it was 151%; in the test on EKVX NSCLC it was 54.4%. Further, the growth with SN12C renal is 78.9%; with UO-31 renal it was 107%; with TK-10 renal, 107%; in the test with ACHN renal, 46.1%; in the test on CAKI-1 renal, 49%; in the test on A498 renal, 90.5%. Besides, the results for the growth in the test with CCRF-CEM leukemia and in the test on MOLT-4 leukemia were 19.8% and 20.3%, respectively.

Take `CC[C@H](Nc1nc(N)nc(C)c1C#N)c1nc2cccc(CN(C)c3ncc(C(=O)NO)cn3)c2c(=O)n1-c1ccccc1`: the growth was 42.8% in the test with HCT-15 colon; -18.4% (active) in the test on HT29 colon; 29.1% in the test with SNB-75 CNS; 11% with SNB-19 CNS; -69.6% (active) in the test on U251 CNS; 14.6% in the test with PC-3 prostate. Moreover, the growth was -92.2% (active) with SK-MEL-5 melanoma; -80% (active) with UACC-62 melanoma; -86.6% (active) with LOX IMVI melanoma; 6.03% (active) with SK-MEL-28 melanoma; -5.85% (active) in the test with SK-MEL-2 melanoma; 35.3% with EKVX NSCLC. For the same compound, the growth was 2.71% (active) with SN12C renal; -4.88% (active) with UO-31 renal; -21.8% (active) in the test on TK-10 renal; 24% in the test with ACHN renal; 18.1% with CAKI-1 renal; -40% (active) with A498 renal. Also, the growth was 15.3% with CCRF-CEM leukemia and 9.84% (active) in the test with MOLT-4 leukemia.
